Measured values from PubChem BioAssay (NCATS).
Values joined by “and” are separate entries in the source; they are usually repeats but may differ in a detail not shown here. Identical values can stand only once. Records with an inconclusive call do not appear. A call without a number means that no potency is given here. Active and inactive are the calls of the source. Unless noted, the call rests on the fitted dose curve; in most records, active means well fitted curve in the direction sought with a large enough effect; inconclusive means small, poorly fitted or top-dose-only effect, or another doubt; inactive means no such curve, though single readings can be large; an effect the other way counts as inactive or inconclusive.

Legend:
[1] = target: Thyroid hormone receptor beta (Homo sapiens) (UniProt P10828); test: qHTS assay for small molecule antagonists of thyroid hormone receptor beta signaling (AID 588547; active means well fitted inhibition curve with a large enough effect in the signal ratio, with a control signal flat, not every such curve was filed as active; the % refers to the signal ratio;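 further: cells stimulated with 0.4 nM T3 agonist during compound exposure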); conditions: TR-UAS-bla HEK293, beta-lactamase ratio, antagonist mode, 18 h
Method in brief: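 Inhibition of T3-driven (0.4nM final) beta-lactamase reporter activity was measured over 0.59 nM to 92 uM compound after 18 h at 37 C. The cells were GripTite HEK293 TR-UAS-bla in charcoal/dextran-stripped serum, with CCF4 ratio read-out and IC50 from Hill fits.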

[2] = qHTS assay for small molecule agonists of retinoid X receptor alpha signaling (AID 588544; calls by dose curve); conditions: HEK293T RXRa-UAS-bla, beta-lactamase reporter, 18 h; 530 nm emission
[3] = target: Retinoic acid receptor RXR-alpha (Homo sapiens) (UniProt P19793); test: as above; conditions: HEK293T RXRa-UAS-bla, beta-lactamase reporter, 18 h; series mostly up to 76.7 µM
[4] = target: Thyroid hormone receptor beta (Homo sapiens) (UniProt P10828); test: qHTS assay for small molecule agonists of thyroid hormone receptor beta signaling (AID 588545; calls by dose curve); conditions: TR-UAS-bla GripTite HEK 293, beta-lactamase ratio, agonist mode, 18 h, percent of T3 response, DMSO as zero; series mostly up to 76.7 µM
Method in brief: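 Stimulation of a TR-driven beta-lactamase reporter was quantified in GripTite HEK 293 cells. Compound series ran for 18 hrs; curves were normalized to T3 and DMSO controls and fitted to yield EC50.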

[5] = qHTS assay for small molecule antagonists of retinoid X receptor alpha signaling (AID 588546); conditions: HEK293T RXRa-UAS-bla, beta-lactamase ratio, antagonist mode; measured here: W530 green channel, cytotoxicity proxy;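 further: cells stimulated with 9-cis-retinoic acid as agonist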
Method in brief: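 Beta-lactamase reporter inhibition, read as CCF4 fluorescence ratio (ex 405, em 460/530 nm) after 2 h at RT. HEK293T UAS-bla cells, 2500/well, were stimulated with 9-cis-RA at 500 or 100 nM final alongside test compound for 18 h at 37 C.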

[6] = target: Voltage-gated inwardly rectifying potassium channel KCNH2 (Homo sapiens) (UniProt Q12809); test: qHTS Assay for Small Molecule Inhibitors of the Human hERG Channel Activity (AID 588834); conditions: U2OS BacMam hERG, FluxOR thallium flux fluorescence; series mostly up to 46.1 µM;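 further: top concentration of the series differs between compounds; lower thallium flux fluorescence means stronger hERG block; nearly all actives have a fitted effect of over 50% in size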
Method in brief: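 Concentration-response qHTS measuring drop in thallium-sensitive dye signal. U2OS cells carrying BacMam hERG; compound exposure ~10 min, then stimulation buffer and 2 min read at 1 sec intervals.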

[7] = target: Luciferin 4-monooxygenase (Photinus pyralis) (UniProt P08659); test: Biochemical firefly luciferase enzyme assay for NPC (AID 624030); further: nearly all actives have a fitted effect of over 70% in size; further: potency means the concentration at half of the fitted maximal effect; conditions: purified P. pyralis luciferase, luminescence, 5 min; series mostly up to 58.6 µM
Method in brief: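 Direct inhibition of firefly luciferase enzyme (10 nM final, 50 mM Tris Acetate) assessed by luminescence within 5 minutes. Percent activity scaled between DMSO and PTC124 positive control, with concentration-effect curves classified by fit quality and response.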

[8] = S16 Schwann cell viability assay (CellTiter-Glo assay) (AID 624031); conditions: S16 rat Schwann cells viability, 24 h; series mostly up to 57.5 µM;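 further: native untransfected S16 rat Schwann cells; cellular ATP luminescence as a viability measure; nearly all actives have a fitted effect of over 70% in size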
Method in brief: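 Concentration-effect curves come from CellTiter-Glo luminescence of S16 rat Schwann cells after 24 h compound exposure. Each reading was normalized to DMSO wells (0%) and wells without cells, and curves were ranked by r2 and response magnitude.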

[9] = S16 Schwann cell PMP22 intronic element firefly luciferase assay (AID 624032); conditions: S16 rat Schwann cells, PMP22 element FLuc, 24 h; series mostly up to 57.5 µM; further: nearly all actives have a fitted effect of over 30% in size
Method in brief: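 Luciferase reporter of PMP22 intronic-element expression in stably transfected S16 rat Schwann cells, read by ONE-Glo luminescence after 24 h compound exposure at 37 C. Activity scaled between DMSO (0%) and positive-control PTC124; concentration-effect curves quality-classified.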

[10] = S16 Schwann cell PMP22 intronic element beta-lactamase assay (AID 624044; calls by dose curve; further: nearly all actives have a fitted effect of over 15% in size); conditions: S16 rat Schwann cells, PMP22 element beta-lactamase FRET, 24 h; series mostly up to 38.3 µM
Method in brief: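 Rat S16 Schwann cells with beta-Lac driven by a PMP22 intronic element, compound-treated 24 h at 37 °C. LiveBLAzer FRET B/G read: 460 nm normalized to potassium clavulanate vs DMSO; 535 nm FRET as viability; concentration-effect curves classified.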

Chain of Retinoic acid receptor RXR-alpha (Homo sapiens) (P19793 whole entry, looked up): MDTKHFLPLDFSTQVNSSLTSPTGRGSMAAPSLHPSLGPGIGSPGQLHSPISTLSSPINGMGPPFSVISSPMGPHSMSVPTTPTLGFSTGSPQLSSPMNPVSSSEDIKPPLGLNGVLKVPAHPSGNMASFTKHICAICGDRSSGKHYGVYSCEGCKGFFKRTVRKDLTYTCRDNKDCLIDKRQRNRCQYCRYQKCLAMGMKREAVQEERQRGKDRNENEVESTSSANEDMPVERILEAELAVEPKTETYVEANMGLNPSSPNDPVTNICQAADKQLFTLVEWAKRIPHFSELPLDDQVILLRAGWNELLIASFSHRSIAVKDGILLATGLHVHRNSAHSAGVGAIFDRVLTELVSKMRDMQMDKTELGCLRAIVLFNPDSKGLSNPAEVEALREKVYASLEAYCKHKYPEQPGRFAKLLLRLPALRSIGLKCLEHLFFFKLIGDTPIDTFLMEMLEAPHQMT
Chain of Thyroid hormone receptor beta (Homo sapiens) (P10828 whole entry, looked up): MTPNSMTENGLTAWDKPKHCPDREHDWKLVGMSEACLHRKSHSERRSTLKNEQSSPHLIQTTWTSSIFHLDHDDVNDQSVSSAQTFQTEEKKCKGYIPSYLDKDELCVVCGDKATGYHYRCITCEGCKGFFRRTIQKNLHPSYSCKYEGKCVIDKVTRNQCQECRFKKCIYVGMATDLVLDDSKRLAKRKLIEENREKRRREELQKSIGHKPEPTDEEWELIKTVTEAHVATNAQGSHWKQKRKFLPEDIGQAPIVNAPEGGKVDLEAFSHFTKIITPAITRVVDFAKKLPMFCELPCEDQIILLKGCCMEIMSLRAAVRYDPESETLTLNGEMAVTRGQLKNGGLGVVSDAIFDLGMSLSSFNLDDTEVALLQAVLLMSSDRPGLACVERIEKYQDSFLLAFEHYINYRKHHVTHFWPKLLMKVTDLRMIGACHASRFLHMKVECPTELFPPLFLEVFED
Chain of Luciferin 4-monooxygenase (Photinus pyralis) (P08659 whole entry, looked up): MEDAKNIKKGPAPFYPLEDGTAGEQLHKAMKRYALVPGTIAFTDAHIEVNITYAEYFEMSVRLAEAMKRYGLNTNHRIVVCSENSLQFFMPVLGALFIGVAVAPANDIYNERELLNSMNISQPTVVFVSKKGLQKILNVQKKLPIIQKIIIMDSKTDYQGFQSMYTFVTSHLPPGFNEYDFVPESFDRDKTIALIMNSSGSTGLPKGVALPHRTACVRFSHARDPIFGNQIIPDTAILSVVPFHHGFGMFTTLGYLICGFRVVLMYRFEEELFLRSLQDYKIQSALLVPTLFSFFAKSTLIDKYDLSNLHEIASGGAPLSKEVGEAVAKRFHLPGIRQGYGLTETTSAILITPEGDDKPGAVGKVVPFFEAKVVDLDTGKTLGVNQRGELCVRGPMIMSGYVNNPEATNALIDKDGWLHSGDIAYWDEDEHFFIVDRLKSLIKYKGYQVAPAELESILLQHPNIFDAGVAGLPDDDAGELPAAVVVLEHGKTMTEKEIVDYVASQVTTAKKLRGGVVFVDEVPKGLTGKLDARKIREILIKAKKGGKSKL
Chain of Voltage-gated inwardly rectifying potassium channel KCNH2 (Homo sapiens) (Q12809 whole entry, looked up): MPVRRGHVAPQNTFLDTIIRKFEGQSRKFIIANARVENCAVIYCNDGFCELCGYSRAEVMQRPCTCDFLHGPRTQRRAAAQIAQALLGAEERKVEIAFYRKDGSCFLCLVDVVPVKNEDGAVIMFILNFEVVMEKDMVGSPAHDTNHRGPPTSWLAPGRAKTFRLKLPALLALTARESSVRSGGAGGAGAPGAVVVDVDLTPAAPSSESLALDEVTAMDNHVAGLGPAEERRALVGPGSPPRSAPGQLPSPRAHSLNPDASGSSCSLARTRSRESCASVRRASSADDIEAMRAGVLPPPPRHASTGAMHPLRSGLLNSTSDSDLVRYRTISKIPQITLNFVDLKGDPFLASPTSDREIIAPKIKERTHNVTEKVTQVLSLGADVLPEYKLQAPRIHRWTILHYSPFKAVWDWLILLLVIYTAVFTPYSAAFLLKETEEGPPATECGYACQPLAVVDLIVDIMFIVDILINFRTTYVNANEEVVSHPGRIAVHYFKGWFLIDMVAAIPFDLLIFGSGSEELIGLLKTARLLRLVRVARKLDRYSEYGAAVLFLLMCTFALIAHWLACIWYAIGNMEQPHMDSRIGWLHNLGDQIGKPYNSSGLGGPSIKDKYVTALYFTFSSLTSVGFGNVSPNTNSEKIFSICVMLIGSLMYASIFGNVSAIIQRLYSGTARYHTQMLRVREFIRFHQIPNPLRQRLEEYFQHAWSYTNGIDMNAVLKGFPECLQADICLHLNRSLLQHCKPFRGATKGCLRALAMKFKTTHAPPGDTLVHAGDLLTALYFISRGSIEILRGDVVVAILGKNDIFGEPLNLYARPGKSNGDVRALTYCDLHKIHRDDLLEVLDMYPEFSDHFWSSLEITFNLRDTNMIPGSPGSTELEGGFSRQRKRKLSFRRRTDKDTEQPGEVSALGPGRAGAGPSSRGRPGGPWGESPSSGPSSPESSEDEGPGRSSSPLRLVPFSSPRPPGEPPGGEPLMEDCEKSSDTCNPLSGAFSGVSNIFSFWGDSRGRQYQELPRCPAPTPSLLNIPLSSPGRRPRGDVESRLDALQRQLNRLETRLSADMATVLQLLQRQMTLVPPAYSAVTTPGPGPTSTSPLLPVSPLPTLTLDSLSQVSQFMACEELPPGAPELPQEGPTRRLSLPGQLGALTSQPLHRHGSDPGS

Row | SMILES | activity change % (negative = inhibition) [1] | max response [2] | outcome [3] | outcome [4] | max response [5] | Potency [6] | Potency [7] | Potency [8] | Potency [9] | Potency [10]
1 | Cc1cc2nc3c(=O)[nH]c(=O)nc-3n(C[C@H](O)[C@H](O)[C@H](O)CO)c2cc1C | -25% (inactive) |  |  |  |  |  |  |  |  | 
2 | NCCNCCNCCNCCN | -25.9% (inactive) and -19% (inactive) | -10.7% and -8.96% | inactive | inactive | -6.87% | inactive | inactive | inactive | inactive | 
3 | CCCc1c(OCCCCc2nn[nH]n2)ccc(C(C)=O)c1O |  |  |  | inactive | 22.4% | inactive |  |  |  | inactive
4 | Oc1cccc(O)c1 |  | -9.49% | inactive | inactive | -5.21% |  | inactive | inactive | inactive | inactive
5 | CC(O)CN(CCN(CC(C)O)CC(C)O)CC(C)O (centres undefined) |  |  |  |  | -7.75% | inactive | inactive | inactive | inactive | 
6 | CC1=C(/C=C/C(C)=C/C=C/C(C)=C/C(=O)O)C(C)(C)CCC1 | 3.37% (inactive) |  |  | inactive |  |  | 32.2 µM (active) | inactive | inactive | 
7 | CN(C)CCOC(C)(c1ccccc1)c1ccccn1 (centres undefined) | -6.28% (inactive) | 19.3% | inactive | inactive | 3.38% | inactive |  |  |  | 
8 | O=C1c2c(O)cccc2Cc2cccc(O)c21 | 3.09% (inactive) | -24.2% | inactive | inactive | -14.8% | inactive | inactive | inactive |  | 
9 | COc1ccc(Cl)cc1C(=O)NCCc1ccc(S(=O)(=O)NC(=O)NC2CCCCC2)cc1 | 12.2% (inactive) |  |  | inactive | 15.3% |  | inactive | inactive |  | inactive
10 | CNC(=O)Oc1ccc2c(c1)[C@]1(C)CCN(C)[C@@H]1N2C | 3.24% (inactive) | -13.6% | inactive | inactive | -2.66% | inactive | inactive | inactive |  | 
11 | NC(=O)N/N=C/c1ccc([N+](=O)[O-])o1 | 0.5% (inactive) |  |  | inactive | 1.55% and -8.19% |  | inactive | inactive |  | inactive
12 | CCOC(=O)c1ccc(O)cc1 | -5.55% (inactive) | 3.41% | inactive | inactive | -7.61% | inactive | inactive | inactive | inactive | inactive
13 | O=S(=O)(O)NC1CCCCC1 | 6.74% (inactive) |  |  | inactive | -8.27% | inactive | inactive | inactive | inactive | 
14 | CCCCC(CC)COC(=O)c1ccccc1O (centres undefined) | 12.6% (inactive) | -12.2% | inactive | inactive | -3.04% | inactive | inactive | inactive |  | 
15 | COc1ccc2cc1Oc1cc3c(cc1OC)CC[N+](C)(C)[C@H]3Cc1ccc(cc1)Oc1c(OC)c(OC)cc3c1[C@@H](C2)[N+](C)(C)CC3 |  |  |  |  |  | inactive |  |  |  | 
16 | CCCCCCCCCCCCOS(=O)(=O)O | -2.2% (inactive) | -1.31% [middle of 4 runs] | inactive | inactive | -7.08% [middle of 4 runs] | inactive |  | inactive |  | inactive
18 | CN(C)CCC=C1c2ccccc2CCc2ccccc21 |  | 20% | inactive | inactive |  |  | inactive |  |  | 
19 | NC(=O)c1ncn([C@@H]2O[C@H](CO)[C@@H](O)[C@H]2O)n1 | -19.8% (inactive) | 18.3% | inactive |  |  |  |  |  |  | 
20 | NCCNCCNCCN | -6.32% (inactive) | 1.23% | inactive | inactive | -7.08% | inactive | inactive | inactive | inactive | 
21 | CCCCOC(=O)c1ccc(O)cc1 | -4.41% (inactive) and 2.19% (inactive) | 0.828% and -8.13% | inactive | inactive | -11.5% and -9.16% | inactive |  | inactive | inactive | inactive
